Calb FLC = affects C. albicans growth with fluconazole | hit rate 0.57% among 300,000 | growth inhibition, % (test concentration not listed) | C. albicans CaCi-2 (fluconazole-resistant clinical isolate) + fluconazole, Alamar Blue growth, 48 h;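 active = growth inhibition above about 58% in most replicates, limit read from the data, passing the limit was not always enough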;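 note: all wells also contain fluconazole at 8 µg/ml as a sub-toxic cotreatment; 0% = median of DMSO wells and 100% = median of geldanamycin control wells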
CSC inhib = blocks cancer stem cells. inhibition, % at 7.5 µM. cancer stem cell-like cells viability, luminescence. hit rate 1.1% among 300,000; in the data active = inhibition above about 75%; tested in HMLE shEcad cells
Beta apoptosis = blocks beta cell apoptosis. INS-1E cytokine-induced death, ATP luminescence, 48 h; percent of positive-control rescue, neutral wells zero. protection from apoptosis, % (test concentration not listed). hit rate 0.8% among 300,000. AID 435005;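 active = Every replicate reaches about 75%, or at least half do and their mean reaches it too, limit read from the data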;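 note: 0% = cytokine-treated negative control wells and 100% = positive control rescue; higher means more ATP so stronger rescue from cytokine killing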
MPTP block = blocks calcium-induced mitochondrial swelling. isolated mouse mitochondria, Ca2+ swelling absorbance, 30 min. inhibition, % at 10 µM. hit rate 1.4% among 360,000. AID 602449;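 active = inhibition of 50% or more, scaled per plate between neutral and stimulator controls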;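 note: 0% = DMSO wells given calcium and 100% = 1 mM EGTA wells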
Mdm2-MdmX inh = disrupts the human Mdm2-MdmX interaction | inhibition, % at 8 µM | SaOS-2 split-luciferase Mdm2/MdmX complementation, luminescence | AID 485346 | hit rate 3% among 330,000 | O15151+Q00987;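 active = inhibition of at least 50% at 8 µM in the primary screen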
Target sequence (O15151 whole entry, looked up): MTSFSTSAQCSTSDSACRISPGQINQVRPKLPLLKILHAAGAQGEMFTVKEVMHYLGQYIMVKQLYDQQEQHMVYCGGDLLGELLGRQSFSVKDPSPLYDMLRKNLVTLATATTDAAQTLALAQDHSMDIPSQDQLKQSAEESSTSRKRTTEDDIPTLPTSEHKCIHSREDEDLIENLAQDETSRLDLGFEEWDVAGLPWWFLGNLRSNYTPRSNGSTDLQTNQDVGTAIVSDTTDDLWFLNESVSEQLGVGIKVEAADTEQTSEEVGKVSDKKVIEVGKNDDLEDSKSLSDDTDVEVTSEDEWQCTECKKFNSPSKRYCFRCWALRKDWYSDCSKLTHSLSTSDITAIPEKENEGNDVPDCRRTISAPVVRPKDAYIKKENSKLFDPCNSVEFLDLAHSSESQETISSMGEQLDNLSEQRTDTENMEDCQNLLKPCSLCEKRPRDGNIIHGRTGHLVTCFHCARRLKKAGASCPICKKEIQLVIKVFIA
Target sequence (Q00987 whole entry, looked up): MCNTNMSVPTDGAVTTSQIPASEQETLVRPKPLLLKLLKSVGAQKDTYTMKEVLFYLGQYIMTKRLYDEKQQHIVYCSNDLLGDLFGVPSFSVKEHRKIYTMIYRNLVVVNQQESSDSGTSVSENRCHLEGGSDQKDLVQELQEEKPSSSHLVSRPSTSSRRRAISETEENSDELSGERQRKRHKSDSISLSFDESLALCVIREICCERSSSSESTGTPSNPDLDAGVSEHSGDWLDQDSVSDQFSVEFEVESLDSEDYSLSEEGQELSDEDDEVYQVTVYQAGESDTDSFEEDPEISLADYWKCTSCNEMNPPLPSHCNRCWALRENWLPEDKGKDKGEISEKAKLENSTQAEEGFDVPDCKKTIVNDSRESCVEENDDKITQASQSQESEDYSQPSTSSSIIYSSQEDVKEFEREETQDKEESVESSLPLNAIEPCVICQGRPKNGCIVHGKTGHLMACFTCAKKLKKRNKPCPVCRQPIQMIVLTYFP
SKKanGAS inh = blocks kanamycin growth of S. pyogenes SKKanGAS strain; inhibition, % at 7.5 µM; AID 1662; hit rate 1.3% among 300,000; BacTiter-Glo, 6 h;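 active = mean replicate score, as percent of positive control median, at least 50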;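 note: strain carries kanamycin resistance gene driven by streptokinase promoter and grows in 40 µg/ml kanamycin; loss of luminescence reflects streptokinase promoter inhibition or plain growth inhibition; 0% = median of DMSO wells and 100% = positive control at its reference dose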
Mdm2 MdmX conf = confirmation of human Mdm2/MdmX interaction inhibitors. shares compounds with Mdm2-MdmX inh. Mdm2-MdmX binding, luminescent assay. inhibition, % at 8 µM. hit rate 55% among 10,000; in the data active = inhibition above about 40%
Full FLuc ctr = full-length luciferase inhibition in Mdm2/MdmX counter-screen | shares compounds with Mdm2-MdmX inh | SaOS-2 full-length luciferase counterscreen, luminescence | inhibition, % at 8 µM | hit rate 77% among 6,200;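 active = mean inhibition at 8 µM reaching about 37%, which flags the compound as non-specific, limit read from the data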;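 note: p53-null SaOS-2 cells with luciferase driven by a doxycycline-inducible promoter; compound on cells about two nights before reading with doxycycline added after day one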
* marks the source's active call; other numbers are inactive results; nt = no result shown. The list is not random: actives were taken first. Their share in the collection is about 5.4%.

SMILES	Calb FLC	CSC inhib	Beta apoptosis	MPTP block	Mdm2-MdmX inh	SKKanGAS inh	Mdm2 MdmX conf	Full FLuc ctr
O=C(CSC1c2ccccc2-c2ccccc21)N/N=C/c1ccccc1O	19	83*	87*	15	82*	5	76*	28
CCCCCCn1c(=O)c(C(=O)Nc2cnccn2)c(O)c2ccccc21	7	41	28	14	61*	64*	52*	46*
Cc1ccc(Oc2cc(NN3CCCCC3)c([N+](=O)[O-])cc2[N+](=O)[O-])c([N+](=O)[O-])c1	-5	17	-1	0	51*	10	28	nt
Cc1nc2ccc(Br)cc2c(=O)n1-c1ccc([N+](=O)[O-])c(C(F)(F)F)c1	22	15	41	1	11	2	nt	nt
CCCCn1c(=O)c(C(=O)NCc2ccc(Cl)cc2)c(O)c2ccccc21	11	76*	nt	4	52*	25	14	nt
c1ccc2c3c([nH]c2c1)CNCC3	-13	-8	-1	-1	-4	3	nt	nt
O=C1NC(=O)N(c2cccc(Br)c2)C(=O)/C1=C/c1ccsc1	-6	0	2	8	9	7	nt	nt
CCCCCC(=O)N[C@@H](c1ccccc1)[C@@H](O)C(=O)O[C@H]1C[C@@]2(O)[C@@H](OC(=O)c3ccccc3)C3[C@](C)(C(=O)[C@H](O)C(=C1C)C2(C)C)[C@@H](OC1OCC(O)C(O)C1O)C[C@H]1OC[C@@]31OC(C)=O (some centres undefined)	-1	47	7	-2	57*	5	60*	52*
CCOC(=O)[C@]12Cc3cc(Cl)ccc3[C@H]1N(CC(=O)OC)C(=O)c1ccccc12	nt	nt	nt	-4	nt	nt	nt	nt
C[C@]12CCC3C(CC[C@H]4C[C@H](O)CC[C@]34C)C1C[C@@H](O)[C@H]2O (some centres undefined)	nt	nt	nt	0	nt	nt	nt	nt
Cn1c(O)c(C=NCc2ccco2)c(=O)n(C)c1=O	22	2	-2	-2	-8	0	nt	nt
C=CCN1C(=O)NC(=O)/C(=C/c2ccc(N(C)C)c(Br)c2)C1=O	-14	-1	-3	-2	20	-2	nt	nt
Cc1ccc(-c2nc3ccccc3c(=O)n2-c2ccc(O)cc2)cc1	-4	-15	-5	0	8	-2	nt	nt
CC/C(=C\C=C\[C@@H]1C=C[C@@H]2CCC[C@H]2[C@@H]1C(=O)c1ccc[nH]1)[C@@H]1O[C@@H]([C@@H](C)C(=O)O)CC[C@@H]1C	38	90*	35	nt	84*	131*	74*	37*
CC(=O)O[C@@H]1/C=C/[C@](C)(O)C[C@@H](C)C/C=C/[C@H]2[C@@H]3O[C@]3(C)[C@@H](C)[C@H]3[C@H](Cc4ccccc4)NC(=O)[C@@]312	1	50	19	0	78*	-1	51*	42*
COc1ccc(CNCCc2c(C)[nH]c3ccc(OC(F)(F)F)cc23)c(OC)c1	2	16	88*	2	87*	-1	53*	52*
CC1CCCC(C)N1/N=C/c1c[nH]c2ccc(Br)cc12 (centres undefined)	4	nt	4	12	52*	0	27	nt
Cc1ccccc1-n1c(/C=C/c2ccccn2)nc2ccccc2c1=O	1	15	-2	1	58*	-8	35	67*
COc1ccc(O)c2c(=O)c3c(OC)cc4c(c3oc12)C1C=COC1O4 (centres undefined)	-2	36	24	-2	74*	28	63*	42*
CC(C)(O)[C@H]1O[C@H]2CC[C@@]3(C)[C@@](O)(CC[C@H]4Cc5c([nH]c6ccccc56)[C@@]43C)C2=CC1=O	nt	16	4	nt	62*	7	50*	77*
COc1cccc(C2(O)CCSCC2CN(C)C)c1 (centres undefined)	-4	15	-5	0	6	2	nt	nt
COc1cc2c(c(OC)c1OC)-c1ccc(O)cc1C(NC(C)=O)CC2 (centres undefined)	nt	nt	nt	-3	nt	nt	nt	nt
CCCCCn1c(=O)c(C(=O)NCc2ccncc2)c(O)c2ccccc21	84*	23	16	2	51*	78*	13	nt

Source: PubChem (several laboratories)
